Results published in PubChem BioAssay (NCATS).
Results filed as inconclusive are left out. Activity calls are given as the source filed them. Unless noted, the call rests on the fitted dose curve; in most records, active means well fitted curve in the direction sought with a large enough effect; inconclusive means small, poorly fitted or top-dose-only effect, or another doubt; inactive means no such curve, though single readings can be large; an effect the other way counts as inactive or inconclusive.

How the values were obtained:
[1] = qHTS to identify inhibitors of the type 1 interferon - major histocompatibility complex class I in skeletal muscle: primary screen against the NCATS Pharmaceutical Collection (AID 1347407);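 further: luminescence of HiBiT knocked into endogenous HLA-B as interferon-induced MHC class I level; on the % scale 0 is the no-effect control and ±100 the full control effect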
Method in brief: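 Immortalized human myoblasts (C25cl48) with HiBiT knocked into endogenous HLA-B*08:01 were stimulated with 4 ng/ml IFN-beta and treated with compounds (8-point, 1:5, top 46 uM final) for 24 h at 37 C; HiBiT lytic luminescence read.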

[2] = target: Protein phosphatase 1D (Homo sapiens) (UniProt O15297); test: RapidFire Mass Spectrometry qHTS Assay for Modulators of WT P53-Induced Phosphatase 1 (WIP1) (AID 1347424);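 further: amount of dephosphorylated VEPPL-S-QETFS peptide product formed by WIP1; series mostly up to about 63 µM; plate controls were DMSO wells for no effect and GSK830371 inhibitor control at 10 µM for full effect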
Method in brief: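 WIP1 (10 nM final) was preincubated 1 h at room temperature with compounds in Tris-HCl pH 7.5, 30 mM MgCl2, TCEP, EGTA, BSA; 2 uM VEPPL-pS-QETFS phosphopeptide was added for 5 min, quenched with formic acid, and dephosphorylated product quantified by RapidFire MS.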

[3] = target: Protein phosphatase 1D (Homo sapiens) (UniProt O15297); test: Rhodamine-PBP qHTS Assay for Modulators of WT P53-Induced Phosphatase 1 (WIP1) (AID 1347425); further: % of control where 0% means no effect
Method in brief: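 WIP1 (5 nM final) was preincubated with compound for 1 hour at room temperature. It then dephosphorylated 10 uM VEPPL-pS-QETFS peptide in Tris-HCl pH 7.5 with 30 mM MgCl2. Released Pi was detected by 10 uM Rh-PBP fluorescence (ex 525/em 598 nm) read at 1-min intervals for 11 min, as delta f1 - f0.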

[4] = Primary qHTS for inhibitors of La Crosse Virus (LACV) - induced cell death in SH-SY5Y cells (AID 1508616);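 further: top concentration of the series differs between compounds; 0% = infected DMSO wells and 100% = uninfected DMSO wells; higher means more rescue of cells from virus-induced death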
Method in brief: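 Luminescent ATP readout (ATPLite 1step, 5 min room temperature) measured rescue from LACV-induced death after 6 days of infection at 0.01 MOI; normalized to infected DMSO wells and uninfected DMSO wells.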

[5] = Primary qHTS for small molecule stabilizers of the endoplasmic reticulum resident proteome: Secreted ER Calcium Modulated Protein (SERCaMP) assay (AID 1508630); further: on the % scale 0 is the no-effect control and ±100 the full control effect
Method in brief: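 GLuc-SERCaMP-expressing SH-SY5Y cells, pretreated 16 h with compound, are challenged with thapsigargin to empty ER calcium stores; after 4 h, coelenterazine is added directly to the medium and luminescence is imaged.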

[6] = A High-Content qHTS Against Drug Library for the Identification of Small Molecules that Inhibit DYT1 Early Onset Primary Dystonia-Associated Cell Pathology (AID 1645839; calls by dose curve; further: series mostly up to about 46 µM)
Method in brief: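 Readout: %pathology, the punctate EGFP-TorsinA distribution from imaging, as the primary channel and cell count as the toxicity counterscreen. HEK293 Flp-In cells expressing delE TorsinA were induced with tetracycline and treated with compound for 48 h.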

[7] = target: Cytochrome P450 2D6 (Homo sapiens) (UniProt P10635); test: Cytochrome P450 family 2 subfamily D member 6 (CYP2D6) small molecule antagonists: luciferase biochemical (cell-free) qHTS assay (AID 1645840; active means well fitted curve in the direction sought with a large enough effect in the repeat runs; an effect the other way counts as inactive or inconclusive; further: nearly all actives have a fitted effect of over 55% in size; further: potency means the concentration at half of the fitted maximal effect)
Method in brief: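 P450-Glo luminescent screen: recombinant CYP2D6 enzyme–proluciferin substrate mix preincubated with compound 10 min at room temperature, then NADPH regeneration added for 1 h at room temperature. Detection reagent added for 20 min; luciferin light read as relative luminescence units.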

[8] = target: Cytochrome P450 2C9 (Homo sapiens) (UniProt P11712); test: Cytochrome P450 family 2 subfamily C member 9 (CYP2C9) small molecule antagonists: luciferase biochemical (cell-free) qHTS assay (AID 1645842; active means well fitted curve in the direction sought with a large enough effect in the repeat runs; an effect the other way counts as inactive or inconclusive; further: series mostly up to about 57 µM; on the % scale 0 is the no-effect control and ±100 the full control effect; nearly all actives have a fitted effect of over 55% in size)
Method in brief: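 Luminescence, after 20 min with luciferin detection reagent, reflected CYP2C9 turnover during a 1 h NADPH-driven reaction at 37C. Enzyme-substrate mix contained 0.4% bovine serum albumin and was preincubated with compound 10 min at room temperature.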

[9] = target: Calcium and integrin-binding protein 1 (Homo sapiens) (UniProt Q99828); test: Primary qHTS for Identification of Calcium Integrin Binding Protein 1 (CIB1) Competitor (AID 1508620);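 further: GST tagged CIB1 binding a fluorescein labelled alphaIIb integrin peptide tracer; top concentration of the series differs between compounds; on the % scale 0 is the no-effect control and ±100 the full control effect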
Method in brief: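 Fluorescence polarization competition: CIB1-GST (1 uM final) preincubated with compound 15 min at room temperature, then FITC-labeled alphaIIb peptide (100 nM final) added for another 15 min. Polarization read at Ex 480/Em 540.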

[10] = Counterscreen qHTS for small molecule stabilizers of the endoplasmic reticulum resident proteome: GLuc-NoTag assay (AID 1508627);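 further: SH-SY5Y cells given compound then 100 nM thapsigargin to empty ER calcium; series mostly up to about 76 µM; 0% = thapsigargin alone and -100% = DMSO vehicle control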
Method in brief: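 SH-SY5Y cells stably expressing constitutively secreted GLuc (no SERCaMP tag) were pre-incubated 5 h, treated with compound for 19 h, then 100 nM thapsigargin for 4 h at 37C; medium GLuc read by coelenterazine luminescence.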

[11] = Cell Viability qHTS for small molecule stabilizers of the endoplasmic reticulum resident proteome (AID 1508629); settings: cell viability counter-screen, 100 nM thapsigargin for final 4 h;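 further: human SH-SY5Y neuroblastoma cells carrying the GLuc-SERCaMP reporter; compound exposure about 46 h in total before the viability read; on the % scale 0 is the no-effect control and ±100 the full control effect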

Chain of Calcium and integrin-binding protein 1 (Homo sapiens) (Q99828 whole entry, looked up): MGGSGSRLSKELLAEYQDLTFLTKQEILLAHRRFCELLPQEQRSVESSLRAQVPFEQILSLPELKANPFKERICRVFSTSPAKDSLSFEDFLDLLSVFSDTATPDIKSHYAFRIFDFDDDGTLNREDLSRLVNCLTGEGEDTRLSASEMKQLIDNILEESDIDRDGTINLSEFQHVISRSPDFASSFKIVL
Chain of Protein phosphatase 1D (Homo sapiens) (O15297 whole entry, looked up): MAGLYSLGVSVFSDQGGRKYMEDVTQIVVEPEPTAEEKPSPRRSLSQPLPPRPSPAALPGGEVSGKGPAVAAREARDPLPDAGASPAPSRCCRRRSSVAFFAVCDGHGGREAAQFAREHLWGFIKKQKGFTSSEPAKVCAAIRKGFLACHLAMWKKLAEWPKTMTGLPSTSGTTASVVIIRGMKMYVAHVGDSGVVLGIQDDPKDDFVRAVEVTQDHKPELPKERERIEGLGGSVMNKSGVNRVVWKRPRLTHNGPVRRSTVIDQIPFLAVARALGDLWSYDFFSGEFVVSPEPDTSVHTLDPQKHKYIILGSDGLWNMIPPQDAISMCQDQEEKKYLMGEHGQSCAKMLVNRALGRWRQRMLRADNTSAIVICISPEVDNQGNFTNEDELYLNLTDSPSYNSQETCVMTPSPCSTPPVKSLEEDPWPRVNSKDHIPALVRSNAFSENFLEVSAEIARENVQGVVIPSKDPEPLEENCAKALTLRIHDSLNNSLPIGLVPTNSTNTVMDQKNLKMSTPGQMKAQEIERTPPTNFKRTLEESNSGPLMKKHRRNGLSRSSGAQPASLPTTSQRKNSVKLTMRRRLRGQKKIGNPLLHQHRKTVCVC
Chain of Cytochrome P450 2C9 (Homo sapiens) (P11712 whole entry, looked up): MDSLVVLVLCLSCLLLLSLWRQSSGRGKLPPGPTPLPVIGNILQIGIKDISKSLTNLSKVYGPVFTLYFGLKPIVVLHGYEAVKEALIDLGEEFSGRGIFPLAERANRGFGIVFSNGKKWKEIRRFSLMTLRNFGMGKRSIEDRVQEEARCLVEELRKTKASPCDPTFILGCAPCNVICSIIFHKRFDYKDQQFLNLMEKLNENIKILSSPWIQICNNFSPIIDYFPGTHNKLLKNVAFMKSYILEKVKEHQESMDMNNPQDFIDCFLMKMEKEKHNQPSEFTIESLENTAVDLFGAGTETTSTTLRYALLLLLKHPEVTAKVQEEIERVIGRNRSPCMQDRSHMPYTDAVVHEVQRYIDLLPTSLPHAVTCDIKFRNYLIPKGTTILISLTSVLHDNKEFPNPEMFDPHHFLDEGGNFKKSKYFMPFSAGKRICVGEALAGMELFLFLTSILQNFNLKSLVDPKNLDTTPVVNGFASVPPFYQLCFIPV
Chain of Cytochrome P450 2D6 (Homo sapiens) (P10635 whole entry, looked up): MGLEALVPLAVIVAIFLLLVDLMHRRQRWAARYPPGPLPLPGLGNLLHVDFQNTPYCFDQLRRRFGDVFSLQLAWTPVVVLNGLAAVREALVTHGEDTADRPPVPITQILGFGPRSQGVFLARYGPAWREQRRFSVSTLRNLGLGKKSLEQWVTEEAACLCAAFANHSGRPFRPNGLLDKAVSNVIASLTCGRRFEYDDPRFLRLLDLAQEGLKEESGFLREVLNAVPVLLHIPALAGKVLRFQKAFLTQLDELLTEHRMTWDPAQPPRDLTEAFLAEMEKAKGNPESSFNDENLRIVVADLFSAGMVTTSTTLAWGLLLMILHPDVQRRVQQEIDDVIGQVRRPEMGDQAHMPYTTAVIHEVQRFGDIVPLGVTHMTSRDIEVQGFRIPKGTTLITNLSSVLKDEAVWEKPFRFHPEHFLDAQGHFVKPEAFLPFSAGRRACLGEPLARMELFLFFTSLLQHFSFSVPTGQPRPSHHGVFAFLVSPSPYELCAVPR

CCCNC(C)(C)COC(=O)c1ccccc1
inactive: outcome [1] | outcome [2] | outcome [3] | outcome [4] | outcome [5] | Potency [6]

CC(C(=O)O)c1ccc2c(c1)Cc1cccnc1O2 (stereo not given)
inactive: outcome [1] | outcome [2] | outcome [3] | outcome [4] | outcome [5] | Potency [6] | Potency [7] | Potency [8]

C[N+]1(C)CCCC(OC(=O)C(O)(c2ccccc2)c2ccccc2)C1 (stereo not given)
inactive: outcome [1] | outcome [2] | outcome [3] | outcome [4] | Potency [6] | Potency [8]
active: Potency [7] 12.3 µM

COc1ccc2cc(CCC(C)=O)ccc2c1
inactive: outcome [1] | outcome [2] | outcome [3] | outcome [4] | outcome [9] | Potency [6] | Potency [8]

COc1ccc(O)cc1
inactive: outcome [1] | outcome [2] | outcome [3] | outcome [4] | Potency [7] | Potency [8]

NC(N)=NCCN1CCCCCCC1
inactive: activity change, negative = inhibition [1] -12.2% [at 0.727 µM] | activity change, negative = inhibition [2] 2.05% [at 0.505 µM] | activity change, negative = inhibition [3] 1.78% [at 0.575 µM] | activity change [4] -10.9% [at 0.0343 µM] | % pathology change, negative = correction [6] -4.73% [at 0.369 µM]

Cn1cc(C(=O)[C@@H]2CCc3nc[nH]c3C2)c2ccccc21
active: Potency [7] 12.3 µM
inactive: outcome [1] | outcome [2] | outcome [3] | outcome [4] | outcome [10] | max response [11] 11.5% | Potency [6] | Potency [8]

CC1CCc2cc(F)cc3c(=O)c(C(=O)O)cn1c23 (stereo not given)
inactive: outcome [1] | outcome [3] | outcome [4] | outcome [9] | outcome [5] | % pathology change, negative = correction [6] -13.4% [at 9.22 µM] | Potency [7] | Potency [8]

C[C@H]1COc2c(C3(N)CC3)c(F)cc3c(=O)c(C(=O)O)cn1c23
inactive: outcome [1] | outcome [3] | outcome [4] | outcome [9] | outcome [5] | Potency [6] | Potency [7] | Potency [8]

CC(CN(C)C)C(C)(O)Cc1ccc(Cl)cc1 (stereo not given)
active: Potency [7] 12.3 µM
inactive: outcome [1] | outcome [2] | outcome [3] | outcome [9] | Potency [6] | Potency [8]

Nc1ccc(S(=O)(=O)c2ccc(N)cc2)cc1
inactive: outcome [1] | outcome [2] | outcome [3] | Potency [6] | Potency [7] | Potency [8]

CC[C@]12CCCN3CCc4c(n(c5ccccc45)[C@@](O)(C(=O)OC)C1)[C@@H]32
inactive: outcome [1] | outcome [2] | outcome [3] | outcome [5] | Potency [6] | Potency [8]
active: Potency [7] 11 µM

O=C(NCCCN1CCOCC1)c1ccc(Cl)cc1
inactive: outcome [1] | outcome [2] | outcome [3] | outcome [9] | Potency [6] | Potency [8]
active: Potency [7] 2.72 µM

COc1ccc(-c2cc(=O)c3c(O)cc(O[C@@H]4O[C@H](CO[C@@H]5O[C@@H](C)[C@H](O)[C@@H](O)[C@H]5O)[C@@H](O)[C@H](O)[C@H]4O)cc3o2)cc1O
inactive: outcome [1] | outcome [2] | outcome [3] | Potency [7] | Potency [8]

Cc1ccc(C(C)C)c(O)c1
inactive: outcome [1] | outcome [2] | outcome [3] | outcome [9] | Potency [6] | Potency [7] | Potency [8]

O=C(O)c1ccccc1C(=O)Nc1ccc(S(=O)(=O)Nc2nccs2)cc1
inactive: outcome [1] | outcome [2] | outcome [3] | outcome [9] | Potency [6] | Potency [7] | Potency [8]

Cc1cc(O)cc(C)c1Cl
inactive: outcome [1] | outcome [2] | outcome [3] | outcome [5] | Potency [6] | Potency [7] | Potency [8]

CCOC(=O)OC(C)OC(=O)[C@@H]1N2C(=O)[C@@H](NC(=O)[C@H](N)c3ccccc3)[C@H]2SC1(C)C (stereo not given in full)
inactive: outcome [1] | outcome [2] | outcome [3] | outcome [9] | Potency [6] | Potency [8]

CC(=O)N[C@@H](Cc1ccc(O)cc1)C(=O)O
inactive: outcome [1] | outcome [3] | outcome [4] | outcome [9] | outcome [5] | Potency [6] | Potency [7] | Potency [8]

OC[C@@H](O)[C@@H](O)[C@H](O)[C@H](O)CO
inactive: outcome [1] | outcome [2] | outcome [3] | outcome [9] | Potency [6] | Potency [7] | Potency [8]

Nc1ncnc2c1ncn2[C@@H]1O[C@H](COP(=O)(O)O)[C@@H](O)[C@H]1O
inactive: outcome [1] | outcome [3] | outcome [4] | outcome [9] | outcome [5] | Potency [6] | Potency [7] | Potency [8]

Cc1cccc(Nc2ccccc2C(=O)O)c1C
inactive: outcome [1] | outcome [2] | outcome [3] | outcome [5] | Potency [7]

NC(=O)NS(=O)(=O)c1ccc(N)cc1
inactive: outcome [1] | outcome [2] | outcome [3] | outcome [9] | Potency [6] | Potency [7] | Potency [8]

NS(=O)(=O)c1ccc(NC(=O)CCC(=O)O)cc1
inactive: outcome [1] | outcome [2] | outcome [3] | outcome [9] | Potency [6] | Potency [7] | Potency [8]

COc1ccc(C(=O)NCc2ccc(OCCN(C)C)cc2)cc1OC
inactive: outcome [1] | outcome [2] | outcome [3] | outcome [9] | outcome [5] | Potency [6] | Potency [7] | Potency [8]

Cc1cc(-n2nc3ccc(Cl)cc3n2)c(O)c(C(C)(C)C)c1
inactive: outcome [1] | outcome [2] | outcome [3] | outcome [9] | Potency [6] | Potency [7] | Potency [8]

O=C(O)c1ccccc1OP(=O)(O)O
inactive: outcome [1] | outcome [2] | Potency [6] | Potency [7] | Potency [8]
